Data on three compounds can be found in PubChem BioAssay AID651871 (Sanford-Burnham Center for Chemical Genomics, 2012).

Where “and” joins values, the source holds several entries; their conditions need not be identical. Equal values may be shown once.

The experiment deals with HL-1. Kind of experiment: cardiomyocyte survival under oxidative or metabolic stress – cell-based, panel, H9c2 and HL-1, ATP luminescence, set 2, SAR follow-up (AID 651871).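 Further: cells exposed to stressor for 2 h before ATP readout; reference of the scale not given here.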 Particulars: H9c2/HL-1 cardiomyocytes, 2-deoxyglucose stress, with 2-deoxyglucose, run 5, at 79 µM (top of the series).
Consider `CCOC(=O)c1cccc(NC(=O)CNC(=O)c2cc(-c3cc(OC)c(OC)c(OC)c3)nc3ccccc23)c1`, for which the activity (protection/inhibition) is 51.1%.

In the case of `COc1ccc2nc(-c3cc(OC)c(OC)c(OC)c3)cc(C(=O)NCC(=O)Nc3ccc(C(C)=O)cc3)c2c1`, the activity (protection/inhibition) came out at 55.8%.

With `COc1ccc2c(c1OC)C(=O)N1c3ccccc3C(=O)N(Cc3cccc(Cl)c3Cl)C21` (stereo not drawn), the activity (protection/inhibition) was 43.8% and -9.92%.
